TIM10 inh = growth inhibitors of isogenic TIM10 control yeast, primary screen, counter-screen for tim10-1 yeast inhibitor project, luminescence, uHTS; S. cerevisiae TIM10 strain growth, BacTiter-Glo luminescence, 24 h; inhibition, % at 10 µM; 330,000 compounds, 1.4% hits; AID 463195, 2010;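 active means inhibition of 40% or more at the single tested concentration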;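 further: wild-type TIM10 isogenic control strain grown at permissive 25 °C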
tim23-1 inh = growth inhibitors of tim23-1 mutant yeast, primary screen, luminescence, uHTS | S. cerevisiae tim23-1 growth, BacTiter-Glo luminescence, 24 h | AID 463212, 2010 | 330,000 compounds, 1.3% hits | inhibition, % at 20 µM;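 active means growth inhibition of the mutant yeast at or above 50%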;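 further: temperature-sensitive mutant grown at 25 °C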
NALP1 inh = NALP1 inflammasome inhibitors in reconstituted yeast, colorimetric, S. cerevisiae, triplicate retest. 280,000 compounds, 0.61% hits. S. cerevisiae NALP1/ASC/caspase-1 growth, X-gal OD620, 72 h. inhibition, % at 10 µM. AID 2071, 2009; in the data active means inhibition mostly above about 24%, no sharp cut-off; inactive means mostly below about 32%
NALP3 yeast inh = NALP3 inflammasome inhibitors in reconstituted yeast, primary screen, luminescence, uHTS. Yeast reconstituted NLRP3/ASC/caspase-1, beta-gal luminescence, 24 h. inhibition, % at 10 µM. 330,000 compounds, 0.39% hits;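 active means inhibition of 50% or more; inactive means inhibition below 50%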
PfHsp90 yeast 2 = growth inhibition of PfHsp90-expressing yeast, primary screen, antimalarial PfHsp90 inhibitor project, S. cerevisiae, BacTiter-Glo luminescence, single point, set 2; BacTiter-Glo ATP, 48 h; yeast lacking PDR1 and PDR3 efflux regulators; inhibition, % at 9.4 µM; 310,000 compounds, 0.32% hits; AID 504621, 2011;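 active means every replicate shows inhibition above about 80%, whatever the replicate mean, limit read from the data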
tim10-1 inh = growth inhibitors of tim10-1 mutant yeast, primary screen, luminescence, uHTS. S. cerevisiae tim10-1 ts strain growth, BacTiter-Glo, 24 h. inhibition, % at 20 µM. 330,000 compounds, 2.2% hits;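 active means inhibition of at least 40%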;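 further: mutant grown at 25 °C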
tim10-1 conf = growth inhibitors of tim10-1 mutant yeast, confirmation, single concentration, luminescence, S. cerevisiae | shares compounds with tim10-1 inh | S. cerevisiae tim10-1 ts strain growth, BacTiter-Glo, 24 h | inhibition, % at 20 µM | 7,400 compounds, 56% hits;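 active means inhibition of yeast growth at or above a set limit in either of two repeat tests at 20 µM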;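 further: tim10-1 mutant grown at permissive 25 °C to find synthetic lethal compounds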
TIM10 conf = growth inhibitors of wild-type TIM10 yeast, confirmation, counter-screen for tim10-1 synthetic lethality project, single concentration, luminescence, S. cerevisiae | 4,600 compounds, 63% hits | AID 463215, 2010 | S. cerevisiae tim10 strain growth, BacTiter-Glo luminescence, 24 h | inhibition, % at 10 µM | shares compounds with TIM10 inh;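 active means inhibition of yeast growth at or above a set limit in either of two replicates at 10 µM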; further: this counterscreen used the strain with wild-type TIM10
Each line names hits and unclear results; the compound was inactive in the other large screens (follow-up assays come after a bar, where shown). Sampled rows, rich in hits. Any-hit rate of the full collection: about 4.1%.

COc1ccc(N2CC(C(=O)Nc3nnc(SCC(=O)NCc4ccco4)s3)CC2=O)cc1 (centres undefined)	none
O=C(CCN1C(=O)[C@@H]2Cc3ccccc3CN2C1=O)Nc1cccc(F)c1	none
COc1ccc(OC)c(S(=O)(=O)n2nnc3ccccc32)c1	none
CCc1ccc(OCC(=O)NNC(=S)NC(=O)C2CCCCC2)c(Br)c1	none
S=C(NCCCc1ccccc1)Nc1ccccc1Cl	TIM10 inh 52, tim10-1 inh 49 (no result: NALP1 inh) | tim10-1 conf 38 | TIM10 conf 41
Cc1ccc2c(c1)nnn2C1CCN(C(=O)C23CC4CC(CC(C4)C2)C3)CC1	TIM10 inh 42, tim10-1 inh 60 (no result: PfHsp90 yeast 2) | tim10-1 conf 41 | TIM10 conf 38
CN(C)S(=O)(=O)c1cccc(C(=O)Nc2cc(Cl)cc(Cl)c2)c1	TIM10 inh 42, tim10-1 inh 51 | tim10-1 conf inactive | TIM10 conf inactive
COc1ccc(C(=O)Cn2c(C(=O)/C=C/c3ccccc3)nc3ccccc32)cc1	TIM10 inh 41.5, tim10-1 inh 49.4 | tim10-1 conf 43.5 | TIM10 conf 35.5
CN1C[C@@H]2[C@@H]3C(=O)N(Cc4ccccc4)C(=O)[C@@H]3[C@](C)(C1=O)N2C(=O)c1ccc(Br)cc1	none (no result: TIM10 inh, tim23-1 inh, NALP1 inh, NALP3 yeast inh, tim10-1 inh)
CS(=O)(=O)N(CC(=O)Nc1cccc(Br)c1)Cc1ccccc1	none
COc1ccccc1-c1oc2ccccc2c1C#CCO	none (no result: NALP1 inh)
O=c1c2ccccc2nc(/C=C/c2ccc([N+](=O)[O-])o2)n1CCCO	TIM10 inh 58.8, tim10-1 inh 86.2 | tim10-1 conf 83.0 | TIM10 conf inactive
COC(=O)c1ccc(NC(=S)NC(=O)C2CCC2)cc1	none
CCC(C(=O)O/N=C(\N)c1ccc(Cl)cc1)c1ccccc1 (centres undefined)	TIM10 inh 63, tim10-1 inh 75 | tim10-1 conf 63 | TIM10 conf 71
CCCOc1ccc2c3c(c(=O)oc2c1OCCC)CCCC3	none
O=C(COc1ccc(Cl)cc1)N1CCN(C(=O)c2ccccc2F)CC1	none
Cc1cc(/C=C(\C#N)C(=O)NC2CC2)c(C)[nH]1	none
CN1C(=O)C(O)(CC(=O)c2cccc(-n3cccc3)c2)c2ccccc21 (centres undefined)	TIM10 inh 46.1, tim10-1 inh 50.6 | tim10-1 conf 38.3 | TIM10 conf inactive
O=C(O)CCCCCNS(=O)(=O)c1ccc2c(c1)OCCO2	none
Cc1ccccc1C(=O)Nc1ccc2nc3n(c(=O)c2c1)CCCC3	none
Cc1ccc(NC(=S)NCCc2c[nH]c3ccccc23)cc1	none
FC(F)(F)c1cccc(NC(=S)Nc2ccc(Cl)cc2Cl)c1	TIM10 inh 62, tim10-1 inh 70 | tim10-1 conf 47 | TIM10 conf 51
Cc1ccc(/C(N)=N/OC(=O)c2ccc3c(c2)OCO3)cc1	TIM10 inh 63, tim10-1 inh 56 | tim10-1 conf 52 | TIM10 conf inactive
FC(F)Sc1ccc(NC(=S)NC2CCCC2)cc1	TIM10 inh 59, tim10-1 inh 53 | tim10-1 conf 41 | TIM10 conf inactive
O=C(/C=C/c1ccc(-c2ccccc2[N+](=O)[O-])o1)c1ccco1	TIM10 inh 47.7, tim10-1 inh 55.3 | tim10-1 conf 44.5 | TIM10 conf 46.1
Cc1ccc(O)c(-c2cc3ccccc3[nH]2)c1	TIM10 inh 45.9, tim10-1 inh 52.7 (no result: NALP1 inh) | tim10-1 conf 39.9 | TIM10 conf 46.6
CSC1=NSC2=NC(=O)/C(=C/c3coc4ccccc4c3=O)C(=N)N12	none (no result: TIM10 inh, tim23-1 inh, NALP3 yeast inh, tim10-1 inh)
COc1ccc(CCC(=O)NC2CCCc3ccccc32)cc1OC (centres undefined)	none
COc1ccc(C(=O)NNC(=O)OC(C)(C)C)cc1	none (no result: NALP1 inh)
CCCN(CCC)CCCNC(=O)c1cc2cc3ccc(Cl)cc3nc2o1	TIM10 inh 60, tim10-1 inh 58 | tim10-1 conf 39 | TIM10 conf 41
CC(NC(=O)/C=C/c1ccccc1[N+](=O)[O-])C1CC2CCC1C2 (centres undefined)	none
COc1ccc(CN(C)CCCn2cnc3c(OCc4ccccc4)ncnc32)cc1OC	none (no result: TIM10 inh, tim23-1 inh, NALP1 inh, NALP3 yeast inh, tim10-1 inh)
CN(C)c1ccc(C2Nc3cccc4cccc(c34)N2)cc1	TIM10 inh 66, NALP1 inh 39, tim10-1 inh 57 | tim10-1 conf 58 | TIM10 conf 67
O=C(CSc1nc2ccccc2c(=O)n1-c1ccc(F)cc1F)Nc1ccc2c(c1)CCC2	none
Clc1ccccc1-c1ncnc2ccc(Br)cc12	none
Cc1cc(Cl)c(S(=O)(=O)Nc2ccon2)cc1OCC(=O)NC1CCCCC1	none
Cc1cccc(NC(=S)NNC(=O)c2csc3c2CCCC3)c1	TIM10 inh 43.1, tim10-1 inh 44.9 | tim10-1 conf 45.0 | TIM10 conf inactive
Cc1ccc(S(=O)(=O)N[C@@H](CC(C)C)C(=O)N2CCC(C(=O)N[C@H](C(=O)O)C(C)C)CC2)cc1	none
Cc1ccc(C)c(-n2c(C)cc(/C=N/NC(=O)c3c(C)nc4cc(C)ccn34)c2C)c1	TIM10 inh 42, tim10-1 inh 53 (no result: PfHsp90 yeast 2) | tim10-1 conf inactive | TIM10 conf inactive
CCCCN(C(=O)C1CCCC1)C1CCS(=O)(=O)C1 (centres undefined)	none (no result: NALP1 inh)
O=C(NC(=S)Nc1ccccc1N1CCCCC1)c1cccs1	TIM10 inh 52, tim10-1 inh 43 | tim10-1 conf 34 | TIM10 conf 61
O=C(NCc1ccc(F)cc1)N1CCN(C(=O)c2ccccc2)CC1	none (no result: NALP1 inh)
Cc1cc(C)c2nc(N3CCCN(C(=O)c4ccco4)CC3)c(C#N)cc2c1	tim10-1 inh 47.1 | tim10-1 conf 32.2
O=C(/C=C/c1ccccc1)Nc1ncn[nH]1	TIM10 inh 53, tim10-1 inh 49 | tim10-1 conf 56 | TIM10 conf 48
N/C(Cc1ccc([N+](=O)[O-])cc1)=N\OC(=O)C(c1ccccc1)c1ccccc1	TIM10 inh 50, tim10-1 inh 72 | tim10-1 conf 73 | TIM10 conf 63
COc1ccccc1NC(CC(=O)c1ccccc1)C(=O)OCC(=O)c1ccc(C)cc1 (centres undefined)	none
COc1cccc(-c2ocnc2C(=O)Nc2ccc(N3CCOCC3)cc2N2CCOCC2)c1	none
FC(F)(F)c1cccc(NC(=S)NCC2COc3ccccc3O2)c1 (centres undefined)	TIM10 inh 48, tim10-1 inh 66 | tim10-1 conf 56 | TIM10 conf 57
CC(=O)Nc1ccc(S(=O)(=O)N(C)CC(=O)NNc2c(F)c(F)cc(F)c2F)cc1	none (no result: NALP1 inh)

Assay outcomes deposited in PubChem BioAssay by several laboratories.
